Experimental data from PMC5540273 (PLoS ONE, 2017).
“And” between values parts separate entries of the source, which are not always exact repeats. Equal entries are not always repeated. Where two headings read alike, the source gives them in different places.

Experiments:
CSNK1A1 = conditions: concentration: 1 μM, replicates: in singlicate; n = 1
CSNK1D = conditions: n = 1
CSNK1E = conditions: n = 1
CSNK1G1 = conditions: n = 1
CSNK1G2 = conditions: concentration: 1 μM, replicates: in singlicate; n = 1
CSNK1G3 = conditions: n = 1
CSNK2A1 = conditions: n = 1
CSNK2A2 = conditions: n = 1
CTK = system: T1, CTK; conditions: concentration: 1 μM, replicates: in singlicate; n = 1
T1 construct: gene MATK

DAPK1 = conditions: n = 1
[1] = concentration: 1 μM, replicates: in singlicate
[2] = concentration: 1 μM,replicates: in singlicate, 1 µM
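Further: KINOMEscan kinase panel screen.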

SMILES	%Inh (CSNK1A1) [%]	%Inh (CSNK1D; [1]) [%]	%Inh (CSNK1E; [1]) [%]	%Inh (CSNK1G1; [1]) [%]	%Inh (CSNK1G2) [%]	%Inh (CSNK1G3; [1]) [%]	%Inh (CSNK2A1; [1]) [%]	%Inh (CSNK2A2; [1]) [%]	%Inh (CTK) [%]	%Inh (DAPK1; [1]) [%]	%Inh (CSNK1D; [2])	%Inh (CSNK1E; [2])	%Inh (CSNK1G1; [2])	%Inh (CSNK1G3; [2])	%Inh (CSNK2A1; [2])	%Inh (CSNK2A2; [2])	%Inh (DAPK1; [2])
Nc1nc(-c2nccs2)c(-c2ccnc3ccccc23)s1 [GW693542]	40	58	41	9	0	24	0	2	0	0							
CN(C)CCN(C)C(=O)c1cc(-c2ccncc2)c(-c2ccc(Cl)c(O)c2)o1.Cl.Cl [SB-710397]	62	90	93.4	0	0	14	0	4	0	4							
O=C(Nc1ccccc1)Nc1cccc(Oc2ccc3nccn3n2)c1	0	0	0	0	0	2	0	0	0	10							
CSc1nn2c(=O)cc(N3CCOCC3)nc2n1Cc1cccc(C(F)(F)F)c1C [GSK2363608]	0				0				0		27% and 8%	25% and 19%	100% and 4%	41% and 20%	7% and 0%	7% and 0%	3% and 0%
Cc1cccc(-c2nc(C)cc(Nc3ccncc3)n2)n1 [GSK257997]	0	43	42	13	0	10	2	22	0	9							
COc1cc2nccc(Nc3ccc(NC(=O)c4ccc(C)cc4)c(O)c3)c2cc1OC.Cl [GW440132]	0	2	45	0	0	30	0	0	0	0							
O=C(Nc1n[nH]c2cc(-c3cccc(F)c3F)ccc12)C1CC1 [SB-733894]	16	17	0	0	4	0	0	29	56	20							
COc1cc2ncnc(Nc3ccc4nc(-c5ccccc5)[nH]c4c3)c2cc1OC.Cl [GW282450]	0	6	24	15	0	17	5	98.4	0	1							
CC(C)(C)c1ccc(C(=O)Nc2cn3cc(Cl)ccc3n2)cc1	19	67	59	0	16	0	0	0	0	20							
Cc1cccc(-c2cc(Nc3ccncc3)c3ccccc3n2)n1 [GSK223675]	0	14	50	10	0	17	7	2	0	18							
Cc1cccc(-c2nc(-c3ccc(S(C)(=O)=O)cc3)sc2-c2ccnc(NCCc3ccccc3)c2)c1	0	1	8	5	1	0	0	28	0	0							
Cc1nnc(-c2ccc3occ(-c4ccc(S(C)=O)cc4)c3c2)[nH]1 (centres unmarked)	0	0	0	8	4	0	63	72	21	10							
CC(C)(C)c1ccc(C(=O)Nc2cn3cc(-c4cccnc4)ccc3n2)cc1	41	78	92.4	10	24	21	22	17	12	40							
COC(=O)c1c(-c2ccccc2)c2cc(OC)ccc2c(=O)n1Cc1ccccc1	9	0	0	8	0	0	0	27	26	37							
Cn1ccc2ncnc(Oc3ccc(NC(=O)Nc4ccccc4)cc3)c21	4	13	5	0	11	0	14	0	0	11							
Cc1cccc(-c2nc(Nc3ccncc3)c3ccccc3n2)n1 [GW855857]	46	73	77	0	20	12	0	0	0	0							
Cl.O=C(Nc1cccc(-c2nn3ncccc3c2-c2ccnc(Nc3cccnc3)n2)c1)c1c(F)cccc1F [GSK312879]	0	15	24	8	0	15	1	0	25	2							
Nc1ncnc2[nH]c(-c3ccccc3)nc12 [AH5015]	0	21	14	11	0	9	29	100	5	4							

SMILES	%Inh (CSNK1A1) [%]	%Inh (CSNK1D; [1]) [%]	%Inh (CSNK1E; [1]) [%]	%Inh (CSNK1G1; [1]) [%]	%Inh (CSNK1G2) [%]	%Inh (CSNK1G3; [1]) [%]	%Inh (CSNK2A1; [1]) [%]	%Inh (CSNK2A2; [1]) [%]	%Inh (CTK) [%]	%Inh (DAPK1; [1]) [%]	%Inh (CSNK1D; [2])	%Inh (CSNK1E; [2])	%Inh (CSNK1G1; [2])	%Inh (CSNK1G3; [2])	%Inh (CSNK2A1; [2])	%Inh (CSNK2A2; [2])	%Inh (DAPK1; [2])
O=c1cc(N2CCOCC2)nc2n(Cc3cccc(Cl)c3Cl)ccn12 [GSK2286295]	27	26	41	10	0	41	2	5	0	8							
O=C(Nc1n[nH]c2nc(-c3nccs3)c(Br)cc12)C1CC1 [SB-742251]	0	21	14	13	0	0	0	36	15	0							
Cl.Oc1ccc(-c2nc(-c3ccccc3)[nH]c2-c2ccncc2)cc1 [SB-428218]	0	37	28	18	0	0	0	0	0	3							
COc1ccc(C2=C(Nc3cccc(C(=O)O)c3)C(=O)NC2=O)cc1 [SB-390765]	15	14	0	11	0	3	18	10	43	5							
COc1cccc(-c2cc(-c3c[nH]nc3-c3ccccn3)ccn2)c1 [GW680338]	31	25	23	1	3	10	4	11	0	0							
NC(=O)c1nnc2ccccc2c1N	66	49	37	9	0	43	11	24	0	2							
Cn1ccc2ncnc(Oc3ccc(Nc4nc5ccccc5[nH]4)cc3)c21	0	0	0	0	0	0	0	0	0	0							
Cc1c(O)cccc1Nc1ccnc2ccc(C(F)(F)F)cc12.Cl [GW466413]	0	0	22	0	0	0	0	0	0	0							
O=C(Nc1n[nH]c2nc(-c3nccs3)c(Br)cc12)C1CCCC1 [SB-742609]	25	42	11	0	0	22	0	0	0	0							
CCn1c(-c2ccccn2)nc2cnccc21 [SB-736398]	0	0	4	0	0	0	0	0	0	0							
COc1ccc(CNC(=O)NC2CCN(c3ccnc(Nc4cc(OC)c(OC)c(OC)c4)n3)C2)cc1 (centres unmarked) [GSK1379748]	0	0	14	0	0	23	6	9	0	0							
O=S(=O)(c1ccc(-c2ccnc3[nH]ccc23)cc1)N1CCCC1 [GSK846226]	0	7	41	5	0	37	4	6	0	58							
CS(=O)(=O)c1ccc(-c2nc3n(c2-c2ccncc2)CCC3)cc1 [SKF-105942]	0	6	22	4	0	2	0	9	0	0							
Fc1cccc(COc2nnc(-c3ccc4c(c3)CCO4)o2)c1	0	0	0	10	4	0	42	60	0	24							
CC1=C(C(=O)Nc2cc3cn[nH]c3cc2F)C(c2ccc(C(F)(F)F)cc2)CC(=O)N1 (centres unmarked) [GSK429286]	0	10	25	7	0	12	18	0	0	9							
Clc1cc(Cl)cc(Nc2ccnc(Nc3cc(Cl)cc(Cl)c3)n2)c1 [GSK175726]	0	17	57	22	0	9	4	89	0	11							
CS(=O)(=O)c1ccc(-c2c(-c3ncn[nH]3)sc(N3CCOCC3)c2C#N)cc1	48	0	4	1	0	0	0	24	26	5							
